Each structure is given as a SMILES string. The campaign covered roughly 190,000 compounds. About 6,900 (3.6%) were called active. Cut-off read from the data, not from the text of the source: active = inhibition above about 50%; inactive = the rest. For the sample, actives were picked, then their nearest neighbours and some compounds at random.

Broadly, the inhibition is the relative decrease from the control value, in per cent.

The target in this assay is Huntingtin (Homo sapiens) (UniProt P42858). Description: mutant huntingtin-calmodulin interaction inhibitors – biochemical, AlphaScreen, primary screen (AID 1671202).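 Note: 0% = both proteins with DMSO and 100% = one protein alone.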 The settings on record: AlphaScreen His-mHTT/GST-CaM binding, luminescence; at 15 µM, hits give high values.
Sequence of Huntingtin (Homo sapiens) (P42858 whole entry, looked up, stated change not applied): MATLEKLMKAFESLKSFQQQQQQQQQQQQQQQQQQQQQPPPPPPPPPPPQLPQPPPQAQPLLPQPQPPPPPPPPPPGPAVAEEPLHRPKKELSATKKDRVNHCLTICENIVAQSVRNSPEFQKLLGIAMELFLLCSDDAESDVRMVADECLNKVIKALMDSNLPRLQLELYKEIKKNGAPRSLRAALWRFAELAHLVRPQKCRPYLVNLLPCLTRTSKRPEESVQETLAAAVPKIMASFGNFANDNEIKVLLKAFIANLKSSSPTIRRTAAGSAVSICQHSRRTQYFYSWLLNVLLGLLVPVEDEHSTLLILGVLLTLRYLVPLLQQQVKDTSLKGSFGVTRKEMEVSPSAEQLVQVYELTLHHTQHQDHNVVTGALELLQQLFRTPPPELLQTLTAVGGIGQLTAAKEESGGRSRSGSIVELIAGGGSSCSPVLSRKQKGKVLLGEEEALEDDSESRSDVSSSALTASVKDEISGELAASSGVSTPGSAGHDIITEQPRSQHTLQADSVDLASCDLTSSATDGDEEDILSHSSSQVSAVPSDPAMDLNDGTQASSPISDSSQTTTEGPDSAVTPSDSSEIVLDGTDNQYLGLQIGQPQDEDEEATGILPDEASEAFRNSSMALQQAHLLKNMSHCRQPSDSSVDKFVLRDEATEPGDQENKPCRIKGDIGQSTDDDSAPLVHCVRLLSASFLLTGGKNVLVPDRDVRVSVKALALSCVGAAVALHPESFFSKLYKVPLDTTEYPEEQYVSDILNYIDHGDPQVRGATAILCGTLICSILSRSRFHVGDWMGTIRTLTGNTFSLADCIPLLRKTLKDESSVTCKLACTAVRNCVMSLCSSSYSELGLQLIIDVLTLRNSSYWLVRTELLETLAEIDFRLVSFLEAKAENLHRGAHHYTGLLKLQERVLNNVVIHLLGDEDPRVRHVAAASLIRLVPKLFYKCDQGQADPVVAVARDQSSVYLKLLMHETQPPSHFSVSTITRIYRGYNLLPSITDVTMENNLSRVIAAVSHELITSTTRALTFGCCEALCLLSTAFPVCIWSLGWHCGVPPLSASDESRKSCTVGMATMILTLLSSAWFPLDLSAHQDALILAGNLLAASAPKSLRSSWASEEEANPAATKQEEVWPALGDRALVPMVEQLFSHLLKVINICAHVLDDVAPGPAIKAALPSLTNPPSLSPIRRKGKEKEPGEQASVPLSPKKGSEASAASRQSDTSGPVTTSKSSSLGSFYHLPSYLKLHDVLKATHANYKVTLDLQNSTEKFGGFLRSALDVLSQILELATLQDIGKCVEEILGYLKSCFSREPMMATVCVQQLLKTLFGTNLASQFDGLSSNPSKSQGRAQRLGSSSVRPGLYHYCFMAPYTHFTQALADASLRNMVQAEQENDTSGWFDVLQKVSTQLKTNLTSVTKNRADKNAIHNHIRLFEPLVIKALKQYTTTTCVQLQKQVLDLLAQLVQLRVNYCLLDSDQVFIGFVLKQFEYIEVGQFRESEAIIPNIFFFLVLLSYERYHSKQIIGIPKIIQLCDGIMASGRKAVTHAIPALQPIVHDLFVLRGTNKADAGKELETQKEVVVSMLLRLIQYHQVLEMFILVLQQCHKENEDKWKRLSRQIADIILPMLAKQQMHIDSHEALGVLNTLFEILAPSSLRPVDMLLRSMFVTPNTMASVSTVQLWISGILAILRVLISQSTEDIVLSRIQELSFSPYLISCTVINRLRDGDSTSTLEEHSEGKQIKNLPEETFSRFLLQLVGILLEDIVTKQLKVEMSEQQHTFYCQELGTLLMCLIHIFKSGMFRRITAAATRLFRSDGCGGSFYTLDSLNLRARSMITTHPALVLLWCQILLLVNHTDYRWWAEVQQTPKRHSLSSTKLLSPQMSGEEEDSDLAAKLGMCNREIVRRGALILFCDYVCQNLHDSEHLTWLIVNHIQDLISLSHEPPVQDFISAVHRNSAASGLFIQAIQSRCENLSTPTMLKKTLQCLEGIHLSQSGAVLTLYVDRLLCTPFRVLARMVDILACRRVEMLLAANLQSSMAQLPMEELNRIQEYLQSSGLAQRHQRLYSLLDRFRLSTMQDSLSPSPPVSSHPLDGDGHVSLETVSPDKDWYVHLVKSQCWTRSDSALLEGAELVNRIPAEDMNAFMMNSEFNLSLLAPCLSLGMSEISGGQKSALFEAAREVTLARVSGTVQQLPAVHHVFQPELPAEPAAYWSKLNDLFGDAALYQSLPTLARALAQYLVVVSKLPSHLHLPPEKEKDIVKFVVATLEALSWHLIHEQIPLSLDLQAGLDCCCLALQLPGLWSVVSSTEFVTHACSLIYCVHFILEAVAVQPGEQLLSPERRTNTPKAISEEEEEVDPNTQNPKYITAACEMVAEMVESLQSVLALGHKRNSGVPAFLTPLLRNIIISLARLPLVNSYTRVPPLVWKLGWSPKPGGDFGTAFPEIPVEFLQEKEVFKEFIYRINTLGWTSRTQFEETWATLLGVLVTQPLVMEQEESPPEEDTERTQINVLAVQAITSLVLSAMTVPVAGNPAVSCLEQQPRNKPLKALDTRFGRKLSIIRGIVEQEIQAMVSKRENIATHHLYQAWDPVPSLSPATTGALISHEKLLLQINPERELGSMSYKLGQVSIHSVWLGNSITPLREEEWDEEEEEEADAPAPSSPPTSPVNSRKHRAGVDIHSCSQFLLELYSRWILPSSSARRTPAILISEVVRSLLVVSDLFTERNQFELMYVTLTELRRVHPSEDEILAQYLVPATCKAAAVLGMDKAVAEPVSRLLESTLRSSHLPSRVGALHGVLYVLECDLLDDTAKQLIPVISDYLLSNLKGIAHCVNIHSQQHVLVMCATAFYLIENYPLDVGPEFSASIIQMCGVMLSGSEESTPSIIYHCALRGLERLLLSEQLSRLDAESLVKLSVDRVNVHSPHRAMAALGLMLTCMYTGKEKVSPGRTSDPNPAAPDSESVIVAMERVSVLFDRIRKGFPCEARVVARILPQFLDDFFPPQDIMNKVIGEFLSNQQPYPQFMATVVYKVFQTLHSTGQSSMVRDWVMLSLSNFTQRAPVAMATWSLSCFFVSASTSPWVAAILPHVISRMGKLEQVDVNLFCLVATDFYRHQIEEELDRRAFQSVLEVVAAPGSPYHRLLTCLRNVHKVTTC
On to `Clc1ccc(C2C=C(c3cccc(Br)c3)Nc3nnnn32)c(Cl)c1` (centres undefined), for which the inhibition was -5% (inactive).

`Cc1nc(-c2cccs2)c(CCC(=O)Nc2cccc3cccnc23)s1`: the inhibition is 8.1% (inactive).

For `COCOCCn1cc(CN2CCS(=O)(=O)N(Cc3ccc(-c4ccccc4)cc3)C(CC(C)C)C2=O)nn1` (centres undefined), the inhibition is 60.8% (active).

On to `O=[N+]([O-])c1ccc(SCCO)c2ncccc12`, for which the inhibition is 6% (inactive).

For the compound `O=C(Nc1ccc(Cl)cc1)c1cc(S(=O)(=O)NCc2ccccc2)ccc1Cl`, the inhibition is 13% (inactive).

Turning to `Cc1ccc(NC(=O)Cn2cccc2-c2nnc(C3CCC3)o2)cc1`, the inhibition was 12.1% (inactive).

For `COCOCCn1cc(CN2CCS(=O)(=O)N(Cc3ccc(-c4cccc(N(C)C)c4)cc3)C(CC(C)C)C2=O)nn1` (centres undefined), the inhibition was 65.8% (active).

As to `COc1ccccc1OCC(=O)Nc1c2c(nn1-c1ccc(F)cc1)CS(=O)(=O)C2`, the inhibition was -5.8% (inactive).

`Cc1cc(C)c(C(=O)Nc2nc3ccc(S(C)(=O)=O)cc3s2)c(C)c1`: the inhibition is -1.4% (inactive).

`CCCC(=O)NC(c1ccccc1OC)c1cc([N+](=O)[O-])c2cccnc2c1O` (centres undefined): the inhibition was 100% (active).

Take `COCCOCC1CCN(C(=O)c2cccc(N(C)C)c2)CC1`: the inhibition is -11.5% (inactive).

Consider `COc1cccc(-c2nc(C3CCN(S(=O)(=O)c4cccc(Cl)c4C)CC3)no2)c1`, for which the inhibition was -1.63% (inactive).

`CCn1cc2c3c(cccc31)CN(C(=O)c1ccc(OC)cc1)CC2`: the inhibition was 44.1% (inactive).

For the compound `CC(C)C[C@@H]1COc2cc(N3CCC[C@@H]3CO)ccc2S(=O)(=O)N1`, the inhibition is -7.7% (inactive).

Consider `O=C1CC(c2ccccc2)=NN1c1ccc([N+](=O)[O-])cc1`, for which the inhibition was 91% (active).

For the compound `CCOc1cc(/C=C2\NC(=O)NC2=O)cc(Cl)c1OC(C)C`, the inhibition was 14% (inactive).

In the case of `O=C1NC(=O)/C(=C/c2ccc(-c3ccc([N+](=O)[O-])cc3)o2)S1`, the inhibition is 3% (inactive).

For the compound `CC(=O)NCc1cnn(-c2ccc(C(=O)Nc3ccccc3)cc2)c1`, the inhibition was -1.5% (inactive).

On to `CN(C)c1ncccc1NC(=O)c1cccc(C#N)c1`, for which the inhibition was 0% (inactive).

`COc1ccc(-c2csc(Nc3ccc(O)cc3)n2)cc1`: the inhibition is 61.1% (active).

With `CC(=O)Nc1ccc(NC(=O)c2ccc(N(C)C)cc2)cc1`, the inhibition was 5.9% (inactive).

Consider `O=C(CCC(=O)N1CC2CCCN2c2ccccc21)NCCCN1CCCC1` (centres undefined), for which the inhibition is 71.5% (active).

Turning to `COc1cccc(C=C2Oc3c(ccc4c3CN(Cc3cc(OC)c(OC)c(OC)c3)CO4)C2=O)c1`, the inhibition is 56.5% (active).

With `Cc1nnc(NC(=O)CSc2nc(C(C)C)ccc2C#N)s1`, the inhibition was -5% (inactive).

With `COc1cc2c(cc1OC)C(COc1cc(C)cc(C)c1)N(C(=O)CC1CCCCC1)CC2` (centres undefined), the inhibition was 32% (inactive).

Turning to `CC1=C(C(=O)Nc2ccc(Br)cn2)C(c2cccnc2)C2=C(CCCC2=O)N1` (centres undefined), the inhibition is 1% (inactive).

For `Cc1cc(C)cc(N2C(=O)C(N3C(=O)c4ccccc4C3=O)C2c2ccc(F)cc2)c1` (centres undefined), the inhibition is 3% (inactive).

With `CCCN1CCn2cc(C(=O)N3CCN(c4ccccc4)CC3)nc2C1`, the inhibition was 63% (active).

As to `O=C(c1ccccc1F)N1CCCC(c2ccnc(-c3cccc(F)c3)n2)C1` (centres undefined), the inhibition is 1.2% (inactive).

Regarding `O=[N+]([O-])c1ccccc1/C=C/CN1CCN(C/C=C/c2ccccc2)CC1`, the inhibition was 75.3% (active).

`CCc1ccccc1NC(=O)c1cc2n(n1)CCCN(Cc1ccc(F)cc1)C2=O`: the inhibition was -3.32% (inactive).

With `CC(=O)c1cccc(NC(=O)C2CCN(S(=O)(=O)c3ccc(Br)cc3)CC2)c1`, the inhibition is -1.7% (inactive).

Regarding `Cc1nc(C2CCN(C(=O)c3cccc(F)c3)CC2)sc1C(=O)NCc1cccnc1`, the inhibition was 9.99% (inactive).

As to `Cc1ccc2nc3sc(C(=O)N4CCN(C(=O)c5ccco5)CC4)cc3c(=O)n2c1`, the inhibition is 12.9% (inactive).

Take `O=C(Nc1ccc2c(c1)OCCO2)N1CCCC1c1ccc(Cl)cc1` (centres undefined): the inhibition was 10.2% (inactive).

Consider `O=C(CCC(=O)N1CC2CCCN2c2ccccc21)NCCCN1CCCCC1` (centres undefined), for which the inhibition was 7.41% (inactive).

With `COc1ccc(NC(=O)C2=C(C)Nc3ncnn3C2c2cc(OC)c(OC)cc2OC)cc1` (centres undefined), the inhibition was 0% (inactive).

Take `COc1cccc2cc(C(=O)NCCn3ccnc3C)oc12`: the inhibition is -8.3% (inactive).

As to `CC1=C(C#N)C(=O)N(CC(C)O)C(=O)/C1=C\c1ccc(-c2cccc(Cl)c2Cl)o1` (centres undefined), the inhibition is 93% (active).

On to `COc1ccc(C(=O)N2CCC(c3nc(C(=O)N4CCSCC4)c(C)o3)CC2)cc1F`, for which the inhibition was 5.94% (inactive).

For `CCCCN1CC(C)(C)[C@H](CC(=O)Nc2ccc(Br)cc2)C1=O`, the inhibition was -13.5% (inactive).

Consider `O=C(NC1CC2CC1N(C(=O)NCCc1ccccc1)C2)c1cccnc1` (centres undefined), for which the inhibition is 0.1% (inactive).

As for `COc1ccc(CN2CCc3nc(Nc4ccccc4)ncc3C2)c(OC)c1OC`, the inhibition is 47.4% (inactive).

For the compound `CS(=O)(=O)c1ccc2nc(NC(=O)/C=C/c3ccccc3)sc2c1`, the inhibition was 76% (active).

With `CCOc1cc(-c2ccc(O)c(OC)c2)cc(=O)c2c(C)oc(C)c12`, the inhibition is 51% (active).

Take `COc1ccccc1CC(=O)N1CCc2c(nc3cc(-c4ccccc4Cl)[nH]n3c2=O)C1`: the inhibition was 53% (active).

`COc1ccccc1C(=O)N1CCC(c2nc(C(=O)N3CCOCC3)c(C)o2)CC1`: the inhibition is -6.99% (inactive).

Regarding `Cc1cccc(NC(c2cccc(F)c2)c2ccc3ccc(C)nc3c2O)n1` (centres undefined), the inhibition is 76% (active).

For the compound `C[C@H]1COc2cc(N3CCSCC3)ccc2S(=O)(=O)N1`, the inhibition is -12% (inactive).

For the compound `Brc1ccc2c(c1)CCCN2`, the inhibition is 10% (inactive).

`Cc1cc(C)c(S(=O)(=O)N2CCCC2C(=O)NCCc2csc(C)n2)c(C)c1` (centres undefined): the inhibition was -2.4% (inactive).

For `O=C(Nc1ccccc1)Oc1cccc2cccnc12`, the inhibition was 93.6% (active).

Regarding `COc1ccccc1OCCCCOc1ccccc1OC`, the inhibition was -8.5% (inactive).

With `CC(C)c1ccc(OCC(=O)Nc2ccccc2[N+](=O)[O-])cc1`, the inhibition was 3.8% (inactive).

`c1ccc2[nH]c(-c3nc4ccccc4[nH]3)nc2c1`: the inhibition was 7.27% (inactive).

Take `Cc1cc(C(=O)N2CCC(CCOc3ccc(F)cc3)CC2)no1`: the inhibition was -3.47% (inactive).

Take `CCOc1c(Br)cc(/C=C2\NC(=O)N(Cc3ccccc3F)C2=O)cc1OC`: the inhibition was -4% (inactive).

With `CCCCN(C)C(=O)C1CCCN(c2ncccc2-c2noc(C3CCC3)n2)C1` (centres undefined), the inhibition is 23.9% (inactive).

As to `O=C(c1ccc(F)cc1)N1CCc2nc[nH]c2C1`, the inhibition was -20.2% (inactive).

On to `O=C1c2ccccc2C(=O)N1CN(C(=O)c1ccc([N+](=O)[O-])cc1)c1ccc(F)cc1`, for which the inhibition is 1% (inactive).

Regarding `O=C1CSC(c2ccccc2[N+](=O)[O-])N1c1ccc(Br)cc1` (centres undefined), the inhibition is 28% (inactive).

Take `COc1cccc(CN2CCOCC2)c1OC`: the inhibition was -5.1% (inactive).

Regarding `NNc1ncnc2sc3c(c12)CCCC3`, the inhibition was 100% (active).

On to `Cc1cccc(-n2nc3c(c2NC(=O)c2c(F)cccc2F)CSC3)c1C`, for which the inhibition was 5% (inactive).

Take `COc1cc(CN2CCN(Cc3cc(OC)c(OC)c(OC)c3)CC2)cc(OC)c1`: the inhibition was -4.6% (inactive).

In the case of `O=C(Cc1ccccc1)ON=C1C=CC(=NOC(=O)c2ccccc2)C=C1`, the inhibition is 14% (inactive).

As for `O=C(NCc1[nH]nc2ccccc12)c1ccc(Br)o1`, the inhibition was -1.8% (inactive).

Consider `CC(=O)Nc1ccc(N/C=C(\C#N)c2nc(-c3ccccc3)cs2)cc1`, for which the inhibition is 4% (inactive).

For the compound `O=C(CSc1nccc(N2CCCCC2)n1)Nc1cc(C(F)(F)F)ccc1Cl`, the inhibition was -12.5% (inactive).

For `COC1=C(N2CCOCC2)C(=O)c2ccccc2C1=O`, the inhibition was -2.9% (inactive).

For the compound `Cn1cccc1C(=O)N1CCc2nc3cc(-c4ccccc4)[nH]n3c(=O)c2C1`, the inhibition was 25.2% (inactive).

Turning to `COc1cc(OC)cc(C(=O)Nc2nc(C)c(C)s2)c1`, the inhibition was 9.5% (inactive).

As to `CCOC(=O)C1CCc2sc(NC(=O)Cn3nc(C)cc3C)nc21` (centres undefined), the inhibition is -9.9% (inactive).

As for `CCN(CC)c1ccc(Nc2nc(-c3sc(C)nc3C)cs2)cc1`, the inhibition is 96.7% (active).

For the compound `C=CCNC(=O)C(=O)NCc1ccccn1`, the inhibition is -1.5% (inactive).

For the compound `Cc1ccccc1Oc1nc(N2CCCC2)nc2c1CN(Cc1ccncc1)CC2`, the inhibition is 17.7% (inactive).

As to `CCN1C(=Cc2cc[n+](-c3ccccc3)cc2)C=Cc2ccccc21`, the inhibition is 65% (active).

`COc1ccccc1N1CCN(C(=O)C(c2ccccc2)c2ccccc2)CC1`: the inhibition is 38.2% (inactive).

For `CN(C)c1ccc(CN2CCc3nc(N4CCN(c5ccccc5F)CC4)ncc3C2)cc1`, the inhibition is 39.9% (inactive).

Turning to `Cc1oc2c(Cl)c(Cl)c(O)cc2c1[N+](=O)[O-]`, the inhibition is 32% (inactive).

For the compound `Cc1ccccc1C1=N/C(=C\c2ccc(Br)cc2)C(=O)O1`, the inhibition was -1% (inactive).

Take `O=C1c2ccccc2C(=O)c2c1ccc(Cl)c2NC(=O)C(F)(F)F`: the inhibition is 18% (inactive).

As for `CCN1CCN(CC(O)COc2ccc(C34CC5CC(CC(C5)C3)C4)cc2)CC1` (centres undefined), the inhibition was 50.3% (active).

For the compound `Nc1ncnc(N2CCN(c3ccccc3)CC2)c1[N+](=O)[O-]`, the inhibition was 7% (inactive).

Take `COc1ccc(C2C(C#N)=C(N)N(c3ccccc3[N+](=O)[O-])C3=C2C(=O)CCC3)cc1` (centres undefined): the inhibition was 21% (inactive).

Regarding `N#Cc1c(-c2ccco2)cc(C2CC2)nc1SCc1ccccc1`, the inhibition was -5% (inactive).

`COC(=O)c1ccc(CN2CCCC2c2cc(C)on2)cc1` (centres undefined): the inhibition was 1.57% (inactive).

For `O=C(CSc1oc(-c2ccco2)nc1S(=O)(=O)c1ccccc1)Nc1ccc(F)cc1`, the inhibition was 6% (inactive).

As for `CSc1ccc(C2C=C(c3ccc(Cl)s3)Nc3ncnn32)cc1` (centres undefined), the inhibition is 21% (inactive).

On to `CCOc1ccc(-c2nnc(Nc3ccc(C(N)=O)cc3)c3ccccc23)cc1`, for which the inhibition was 6% (inactive).

On to `O=C(c1ccsc1)N1CCCC2(C1)Nc1ccccc1NC2=NC1CCCC1` (centres undefined), for which the inhibition is 4.96% (inactive).

For the compound `Cc1ccccc1-n1nc2c(c1NC(=O)C1CC1)CSC2`, the inhibition was 60% (active).

Take `COc1ccc(C2=NC3(CCN(CC(=O)NCc4ccc(C)cc4)CC3)NC2=O)cc1`: the inhibition was 18.4% (inactive).

As to `CCN1c2ccc(C)cc2C(=O)NC12CCN(C(=O)c1cccc(C)c1)CC2`, the inhibition was -2.5% (inactive).

(Values after PubChem BioAssay AID1671202 (University of Kansas High Throughput Screening Laboratory, 2021).)
